The campaign covered roughly 320,000 compounds. About 2,100 (0.66%) were called active. Not shown: some 53% with an inconclusive outcome. Calls follow the shape of the dose curve; as a rule, active = well fitted inhibition curve with a large enough effect in the signal ratio, with a control signal flat (not every such curve was filed as active); inconclusive = small, poorly fitted or top-dose-only effect, or effect the other way, or a change in a side signal; inactive = flat fitted curve, though single readings scatter; the % refers to the signal ratio. The entries come from a sample that favours actives as a whole.
Test: qHTS Assay for Lipid Storage Modulators in Drosophila S3 Cells;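 as to cell number change: cells counted by Cell Tracker Red CMTPX staining in the red channel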; as to lipid storage change, negative = inhibition: % is scaled to controls: 0 for no effect and ±100 for the full control effect
Conditions: BODIPY lipid droplet fluorescence, 18-24 h, cells fed with added oleic acid; cell number change: measured here: cell count max response; series mostly up to 46.1 µM; lipid storage change, negative = inhibition: at the top concentration
Method in brief: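 Drosophila S3 cells got compounds at several concentrations plus oleic acid (400 uM solution). Laser-scanning cytometry with 488 nm excitation read lipid droplets at 500-530 nm and cells at 575-640 nm. Percent activity was relative to 20 uM Triacsin C.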
In the case of Cc1nc(CS(=O)(=O)c2ccccc2)cc(Sc2ccc(Cl)cc2)n1, the “outcome” value is reported as “inactive”.
In the case of Cc1cccc(C)c1OCC1CNC(=O)O1 (stereo not drawn), the “outcome” value is reported as “inactive” and the cell number change is reported as 9.47%.
In the case of O=C(CN(c1ccccc1)S(=O)(=O)c1ccccc1)N/N=C/c1ccco1, the “lipid storage change, negative = inhibition” value is reported as 11.2% (inactive) and the cell number change is reported as 6.67%.
With COc1ccc([C@@H]2[C@@H]3C(=O)N(C(C)(C)C)C(=O)[C@@H]3[C@]3(C)C(=O)N(c4ccc(C(F)(F)F)cc4)C(=O)N23)cc1 the “outcome” value was “inactive” and the cell number change was 14.7%.
In the case of Cc1ccc(S(=O)(=O)N2CCN(C(=O)CN3CCCSc4ccccc43)CC2)cc1, the “lipid storage change, negative = inhibition” value is reported as 14.9% (inactive) and the cell number change is reported as 6.28%.
For Nc1nc(SCc2ccccc2Cl)nc2nc3c(cc12)CCCC3, the “lipid storage change, negative = inhibition” value was -0.358% (inactive) and the cell number change was -12.1%.
For NC1=NCc2ccccc21, the Potency was 18.4 µM (active) and the cell number change was -13%.
For COc1ccc(NC(=O)c2cc(S(=O)(=O)N3CCOCC3)cn2C)cc1Cl, the “lipid storage change, negative = inhibition” value was -17.2% (inactive) and the cell number change was -8.07%.
With COc1ccc(N2C(=O)[C@@H]3Cc4ccccc4CN3C2=O)cc1 the “lipid storage change, negative = inhibition” value was 13.6% (inactive) and the cell number change was -10.6%.
For O=C(Nc1nnc(-c2ccccc2)s1)c1cccc(S(=O)(=O)N2CCOCC2)c1, the “lipid storage change, negative = inhibition” value was 0.191% (inactive) and the cell number change was -9.5%.
For COc1ccc(Nc2ccncc2[N+](=O)[O-])cc1, the “lipid storage change, negative = inhibition” value was 4.18% (inactive) and the cell number change was 12.3%.
For COc1ccccc1N1CCN(C(=O)/C=C/c2cccc([N+](=O)[O-])c2)CC1, the “lipid storage change, negative = inhibition” value was -0.92% (inactive) and the cell number change was 9.07%.
For CC(=O)Nc1ccc(C(=O)N/N=C/c2cccnc2)cc1, the “lipid storage change, negative = inhibition” value was 12.5% (inactive) and the cell number change was 0.939%.
For CCCCC(C)n1[nH]c(=O)cc1N (stereo not drawn), the Potency was 25.9 µM (active) and the cell number change was -24.5%.
For COc1cc(C(=O)NCCN2C(=O)S/C(=C\c3ccc(F)cc3)C2=O)ccc1OCC(=O)N1CCOCC1, the “lipid storage change, negative = inhibition” value was 2.92% (inactive) and the cell number change was 15.3%.
In the case of CCOc1cc(C2C(C#N)=C(N)OC(C)=C2C(C)=O)cc(Br)c1O (stereo not drawn), the Potency is reported as 8.2 µM (active).
In the case of COc1cc2c(cc1NC(=O)c1cccnc1)CCCC2, the “outcome” value is reported as “inactive” and the cell number change is reported as -6.97%.
In the case of Cc1cccc(NC(=S)N(CCc2ccncc2)C(C)C)c1C, the “lipid storage change, negative = inhibition” value is reported as 4.1% (inactive) and the cell number change is reported as -1.71%.
For COc1ccc(C2N=C(c3ccccc3)NC(c3ccccc3)=N2)cc1, the “lipid storage change, negative = inhibition” value was 3.53% (inactive) and the cell number change was 1.5%.
For COc1ccc(/C=C/C(=O)O)cc1S(=O)(=O)NC1CCS(=O)(=O)C1 (stereo not drawn), the “lipid storage change, negative = inhibition” value was 29% (inactive) and the cell number change was 23.6%.
For COc1ccc(-n2nc([N+](=O)[O-])c(=NCCc3ccc(C)cc3)n2O)cc1, the “lipid storage change, negative = inhibition” value was -6.21% (inactive) and the cell number change was -0.674%.
For Cc1[nH]c(=S)c(C#N)c(-c2ccccc2)c1C(=O)Nc1ccccc1, the Potency was 7.31 µM (active) and the cell number change was -24.7%.
With CCOC(=O)C1CCN(C(c2cccc(F)c2)c2sc3nc(C)nn3c2O)CC1 (stereo not drawn) the “outcome” value was “inactive” and the cell number change was 9.03%.
With O=C(Nc1nccs1)c1cccc(S(=O)(=O)N2CCOCC2)c1 the “lipid storage change, negative = inhibition” value was 15.5% (inactive) and the cell number change was 0.981%.
For CCOC(=O)C1CCCN(C2CC(=O)N(c3ccc(C(C)C)cc3)C2=O)C1 (stereo not drawn), the “lipid storage change, negative = inhibition” value was -14.3% (inactive) and the cell number change was 15.9%.
Potency is read from the fitted curve at half-maximal effect.
